Experimental findings from PubChem BioAssay (NCATS) are described below.

Experiment [1] can be described thus: Viability qHTS for spleen associated tyrosine kinase inhibitor (SYKi) naive MV4-11 cells (AID 1963823). Note: nearly all actives have a fitted effect of over 40% in size. Note: potency is the fitted concentration of half-maximal effect. In outline:
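Read-out: CellTiter-Glo luminescence. Exposure: 72 hr, 37 C, 5% CO2, 95% humidity. Cells: MV4-11 without SYK inhibitor history, 500/well, qHTS format.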

A short description of experiment [2]: Viability qHTS for spleen associated tyrosine kinase inhibitor (SYKi) drug resistant MV4-11 cells (AID 1963824). Note: nearly all actives have a fitted effect of over 35% in size. In outline:
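CellTiter-Glo luminescence, read 10 min after reagent addition, reports viability after a 72 hr compound exposure. Cells are an MV4-11 line made resistant to SYK inhibition, seeded at 500 per well onto compound-containing plates.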
In general terms: Quantitative high-throughput screening tests each substance at several concentrations.

A short description of experiment [3]: Cellular viability qHTS for adrenocortical cancer (ACC) cell line SW-13 (AID 1963989).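 Note: cells grown in serum-free medium with ITS supplement; % is set by controls: 0 for no effect and ±100 for the full control effect; nearly all actives have a fitted effect of over 65% in size.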 Conditions: SW-13 ACC cells viability, CellTiter-Glo, 48 h; activity (max response): stronger effect = lower value. In outline: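 Viability was read as CellTiter-Glo luminescence after 48 h compound treatment (up to 46 uM final) of SW-13 cells grown serum-free; titration curves were fit with a four-parameter logistic model to give IC50 and efficacy.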

The nature of experiment [4]: Cellular viability qHTS for adrenocortical cancer (ACC) cell line NCI-H295R (AID 1963990).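 Note: 0% = DMSO only wells and -100% = full killing with cytotoxic reference compound; nearly all actives have a fitted effect of over 60% in size.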 Summed up: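 CellTiter-Glo ATP luminescence, read 48 h after compound addition, measured viability of NCI-H295R adrenocortical cells grown serum-free with ITS. Final concentrations spanned up to 46 uM. Data normalized to DMSO and doxorubicin, fitted for IC50 and maximal response.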

Results filed as inconclusive are left out. Values without a mark were called inactive. Active and inactive are the calls of the source. Calls come from the whole dose curve; as a rule, active = well fitted curve in the direction sought with a large enough effect; inconclusive = small, poorly fitted or top-dose-only effect, or another doubt; inactive = no such curve, though single readings can be large; an effect the other way counts as inactive or inconclusive.

In the case of `CCCCC1C(=O)NC(=O)N(C2CCCCC2)C1=O` (configuration not stated), the Potency result in experiment [1], in experiment [2] and in experiment [4] was “inactive” each time. Besides, in experiment [3], the activity (max response) is -4.2%.

With `O=C(NC(O)C(Cl)(Cl)Cl)NC(O)C(Cl)(Cl)Cl` (configuration not stated), the Potency result in experiment [1], in experiment [2] and in experiment [4] was “inactive” throughout. Further, the activity (max response) in experiment [3] is 11.7%.

For the compound `CC(C)(C)NCC(O)c1cc(Cl)c(N)c(C(F)(F)F)c1` (configuration not stated), the Potency result in experiment [1], in experiment [2] and in experiment [4] was “inactive” in each case. Moreover, the activity (max response) in experiment [3] is 9.74%.

For `Cc1ccc2c(c1)C1CN(C)CCC1N2` (configuration not stated), the Potency result in experiment [1], in experiment [2] and in experiment [4] was “inactive” each time. Further, in experiment [3], the activity (max response) was -4.86%.

As for `Cc1ccc(S(=O)(=O)N[C@@H](CCCCN)C(=O)CCl)cc1`, the Potency entry in experiment [1], in experiment [2] and in experiment [4] was “inactive” throughout. Also, the activity (max response) in experiment [3] was 15.2%.

Regarding `CCC(C)C(C)(COC(N)=O)COC(N)=O` (configuration not stated), the Potency result in experiment [1], in experiment [2] and in experiment [4] was “inactive” throughout. Besides, in experiment [3], the activity (max response) is 2.89%.

As to `CC1(C)C(C=C(Cl)Cl)C1C(=O)OC(C#N)c1cccc(Oc2ccccc2)c1` (configuration not stated), the Potency in experiment [1] was 2660 nM (active). The Potency entry in experiment [2] and in experiment [4] was “inactive” in each case. For the same compound, the activity (max response) in experiment [3] is 4.33%.

On to `CCN(CC)CCOC(=O)C(C)(c1ccccc1)c1ccccc1`, for which the Potency entry in experiment [1], in experiment [2] and in experiment [4] was “inactive” throughout. For the same compound, the activity (max response) in experiment [3] is -13.3%.

As for `CCNc1nc(Cl)nc(NCC)n1`, the Potency entry in experiment [1], in experiment [2] and in experiment [4] was “inactive” throughout. For the same compound, the activity (max response) in experiment [3] was -2.51%.

With `Cc1ncc(CNC(=O)N(CCCl)N=O)c(N)n1`, the Potency result in experiment [1], in experiment [2] and in experiment [4] was “inactive” each time. Also, in experiment [3], the activity (max response) was 2.91%.

As to `CCN(CC)CCOC(=O)C(O)(c1ccccc1)c1ccccc1`, the Potency result in experiment [1], in experiment [2] and in experiment [4] was “inactive” each time. Also, the activity (max response) in experiment [3] was 1.88%.

Regarding `C=C1CC[C@@]2(O)[C@H]3Cc4ccc(O)c5c4[C@@]2(CCN3CC2CC2)[C@H]1O5`, the Potency result in experiment [1] and in experiment [2] was “inactive” each time. Moreover, the activity (max response) in experiment [3] was 2.67%.
